Measurements as given in PubChem BioAssay (NCATS).
Results filed as inconclusive are left out. Entries that show only a call come without a potency. A number with no mark means an inactive call. The source made the active and inactive calls. Unless noted, the call rests on the fitted dose curve; in most records, active means well fitted curve in the direction sought with a large enough effect; inconclusive means small, poorly fitted or top-dose-only effect, or another doubt; inactive means no such curve, though single readings can be large; an effect the other way counts as inactive or inconclusive.

How the values were obtained:
[1] = Validation screen for inhibitors of Lassa infection (AID 463096; calls by dose curve; further: potency means the concentration at half of the fitted maximal effect)
[2] = target: ATP-dependent 6-phosphofructokinase (Trypanosoma brucei brucei) (UniProt O15648); assay: qHTS Assay to Find Inhibitors of T. brucei phosphofructokinase: hit validation (AID 492961);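 further: luminescence reports ADP formed as PFK phosphorylates fructose-6-phosphate with ATP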
In short: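 Measures ADP output of PFK (1.25 nM) at 0.1 mM ATP, 0.5 mM F6P, pH 8.0 TEA buffer with 5 mM MgCl2. No-enzyme wells define full inhibition; uninhibited enzyme wells define zero.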

[3] = target: Luciferin 4-monooxygenase (Photinus pyralis) (UniProt P08659); assay: Biochemical firefly luciferase enzyme assay for NPC (AID 624030);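 further: purified P. pyralis luciferase at 10 nM with luciferin and ATP substrate; nearly all actives have a fitted effect of over 70% in size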
In short: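 Direct inhibition of firefly luciferase enzyme (10 nM final, 50 mM Tris Acetate) assessed by luminescence within 5 minutes. Percent activity scaled between DMSO and PTC124 positive control, with concentration-effect curves classified by fit quality and response.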

[4] = qHTS profiling for inhibitors of Plasmodium falciparum proliferation (AID 504749); further: nearly all actives have a fitted effect of over 60% in size; conditions: P. falciparum in erythrocytes, SYBR Green DNA, 72 h
In short: (§1)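 SYBR Green fluorescence of parasite DNA, read after lysis and overnight dark incubation, measured growth over 72 h in erythrocyte culture at 0.3% parasitemia and 2.5% hematocrit. Data normalised to DMSO and 0.29 uM artemisinin, with plate-drift correction.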

[5] = tested on: ATS189; assay: as above; conditions: P. falciparum in erythrocytes, SYBR Green DNA, 72 h; series mostly up to 28.7 µM
In short: as §1

[6] = tested on: C2A; assay: as above; conditions: P. falciparum in erythrocytes, SYBR Green DNA, 72 h; series mostly up to 28.7 µM
In short: as §1

[7] = tested on: CP192; assay: as above; conditions: P. falciparum in erythrocytes, SYBR Green DNA, 72 h; series mostly up to 28.7 µM
In short: as §1

[8] = tested on: CP201; assay: as above; conditions: P. falciparum in erythrocytes, SYBR Green DNA, 72 h; series mostly up to 28.7 µM
In short: as §1

[9] = tested on: CP215; assay: as above; conditions: P. falciparum in erythrocytes, SYBR Green DNA, 72 h; series mostly up to 28.7 µM
In short: as §1

[10] = tested on: CP268; assay: as above; conditions: P. falciparum in erythrocytes, SYBR Green DNA, 72 h; series mostly up to 28.7 µM
In short: as §1

[11] = tested on: CP269; assay: as above; conditions: P. falciparum in erythrocytes, SYBR Green DNA, 72 h; series mostly up to 28.7 µM
In short: as §1

[12] = tested on: CP286; assay: as above; conditions: P. falciparum in erythrocytes, SYBR Green DNA, 72 h; series mostly up to 28.7 µM
In short: as §1

[13] = tested on: CP305; assay: as above; conditions: P. falciparum in erythrocytes, SYBR Green DNA, 72 h; series mostly up to 28.7 µM
In short: as §1

[14] = tested on: CP315; assay: as above; conditions: P. falciparum in erythrocytes, SYBR Green DNA, 72 h; series mostly up to 28.7 µM
In short: as §1

[15] = tested on: CP325; assay: as above; conditions: P. falciparum in erythrocytes, SYBR Green DNA, 72 h; series mostly up to 28.7 µM
In short: as §1

[16] = tested on: CP329; assay: as above; conditions: P. falciparum in erythrocytes, SYBR Green DNA, 72 h; series mostly up to 28.7 µM
In short: as §1

[17] = tested on: ECU; assay: as above; conditions: P. falciparum in erythrocytes, SYBR Green DNA, 72 h; series mostly up to 28.7 µM
In short: as §1

[18] = tested on: FAB9; assay: as above; conditions: P. falciparum in erythrocytes, SYBR Green DNA, 72 h; series mostly up to 28.7 µM
In short: as §1

[19] = tested on: JCK; assay: as above; conditions: P. falciparum in erythrocytes, SYBR Green DNA, 72 h; series mostly up to 28.7 µM
In short: as §1

[20] = tested on: PC49; assay: as above; conditions: P. falciparum in erythrocytes, SYBR Green DNA, 72 h; series mostly up to 28.7 µM
In short: as §1

[21] = at 28.7 µM (top of the series), parasite line A
[22] = at 28.7 µM (top of the series), parasite line B

Sequence of ATP-dependent 6-phosphofructokinase (Trypanosoma brucei brucei) (O15648 whole entry, looked up): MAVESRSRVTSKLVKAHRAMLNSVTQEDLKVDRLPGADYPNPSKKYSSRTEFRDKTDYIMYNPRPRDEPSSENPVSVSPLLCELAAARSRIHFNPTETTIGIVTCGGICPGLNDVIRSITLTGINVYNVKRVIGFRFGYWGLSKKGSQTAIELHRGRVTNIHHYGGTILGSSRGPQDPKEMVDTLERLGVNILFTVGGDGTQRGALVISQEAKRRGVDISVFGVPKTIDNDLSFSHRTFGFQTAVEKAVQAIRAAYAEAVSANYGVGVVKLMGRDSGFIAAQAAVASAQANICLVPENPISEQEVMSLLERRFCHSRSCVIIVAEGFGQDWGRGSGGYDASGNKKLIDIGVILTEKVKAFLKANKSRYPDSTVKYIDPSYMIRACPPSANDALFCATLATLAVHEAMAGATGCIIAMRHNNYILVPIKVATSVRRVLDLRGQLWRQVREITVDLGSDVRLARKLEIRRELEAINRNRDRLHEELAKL
Sequence of Luciferin 4-monooxygenase (Photinus pyralis) (P08659 whole entry, looked up): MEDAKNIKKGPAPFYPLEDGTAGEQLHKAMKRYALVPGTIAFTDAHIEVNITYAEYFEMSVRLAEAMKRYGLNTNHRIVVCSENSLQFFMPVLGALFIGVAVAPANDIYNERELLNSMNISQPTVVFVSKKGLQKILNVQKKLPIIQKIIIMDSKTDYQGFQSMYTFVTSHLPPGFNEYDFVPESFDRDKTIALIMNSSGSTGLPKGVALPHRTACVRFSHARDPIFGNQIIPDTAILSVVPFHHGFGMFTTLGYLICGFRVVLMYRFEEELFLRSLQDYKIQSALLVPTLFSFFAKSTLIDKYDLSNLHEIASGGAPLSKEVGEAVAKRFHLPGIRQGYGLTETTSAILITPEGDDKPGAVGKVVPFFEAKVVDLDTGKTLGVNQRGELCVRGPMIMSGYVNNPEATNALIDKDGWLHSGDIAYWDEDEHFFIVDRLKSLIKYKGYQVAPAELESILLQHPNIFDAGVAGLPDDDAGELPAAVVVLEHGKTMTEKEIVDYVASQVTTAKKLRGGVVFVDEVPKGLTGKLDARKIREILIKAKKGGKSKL

In the case of `COc1cc(=O)n(C)c2c(OCC(O)C(C)(C)O)cccc12` (stereo unspecified), the Potency [1] was “inactive”.

With `CN(C)C1C(=O)C(C(N)=O)=C(O)[C@@]2(O)C(=O)C3=C(O)c4c(O)ccc(Cl)c4[C@@H](O)C3C[C@@H]12` (stereo partly specified) the Potency [1] was “inactive”.

With `C[C@]12CCC(=O)C=C1CC[C@@H]1C2[C@@H](O)C[C@@]2(C)[C@H]1CC[C@]2(O)C(=O)CO` (stereo partly specified) the Potency [1] was “inactive”.

For `COc1cc2c(cc1OC)C(c1ccccc1)CN(C)CC2` (stereo unspecified), the Potency [1] was “inactive”.

With `C/C=C1\C(=O)CC2C3CCC4=CC(=O)CC[C@]4(C)C3CC[C@]12C` (stereo partly specified) the Potency [1] was “inactive”.

In the case of `NC(CCC(=O)NCS(=O)(=O)O)C(=O)O` (stereo unspecified), the Potency [1] was “inactive”.

For `Nc1nc(Cl)nc2c1ncn2[C@@H]1O[C@H](COP(=O)(O)OP(=O)(O)OP(=O)(O)O)[C@H](O)[C@H]1O`, the Potency [1] was “inactive”.

In the case of `Nc1nc(Nc2ccccc2)nc2c1ncn2[C@@H]1O[C@H](CO)[C@H](O)[C@H]1O`, the Potency [1] was “inactive”.

With `Cc1ccc(OCC(O)C(C)NC(C)C)c2c1CCC2` (stereo unspecified) the Potency [1] was “inactive”.

For `NCCC(=O)NCCc1cnc[nH]1`, the Potency [1] was “inactive”.

With `NCCNS(=O)(=O)c1cccc2cnccc12` the Potency [1] was “inactive”.

For `Cn1cnc2c(NC3CCCC3)ncnc21`, the Potency [1] was “inactive”.

In the case of `CC(N)=NCc1cccc(CN)c1`, the Potency [1] was “inactive”.

With `N=C(N)SCCc1cccc(CCSC(=N)N)c1` the Potency [1] was “inactive”.

For `NCCNC(=O)c1ccc(Cl)cc1`, the Potency [1] was “inactive”.

In the case of `O=C(Cc1ccc(Cl)c(Cl)c1)OCCN1CCCC1`, the Potency [1] was “inactive”.

In the case of `CN(C)CCCCSC(=N)N`, the Potency [1] was “inactive”.

With `NC(=NCCC[C@H](N)C(=O)O)NO` the Potency [1] was “inactive”.

In the case of `CCCn1c(=O)c2[nH]c(-c3ccc(OCC(=O)Nc4ccc(C#N)cc4)cc3)nc2n(CCC)c1=O`, the Potency [1] was “inactive”.

With `COc1ccc2c(c1)c(CC(=O)N1CCOCC1)c(C)n2C(=O)c1ccc(Cl)cc1` the Potency [1] was “inactive”.

For `CCCCN1CCC(COC(=O)c2cc(Cl)c(N)c3c2OCCO3)CC1`, the Potency [1] was “inactive”.

With `O=C(O)c1cc(=O)c2ccc(Cl)cc2[nH]1` the Potency [1] was “inactive”.

In the case of `CCCC(=O)NCCc1c2n(c3ccc(OC)cc13)Cc1ccccc1-2`, the Potency [1] was “inactive”.

In the case of `CCCNC[C@H](O)COc1ccccc1C(=O)CCc1ccccc1`, the Potency [1] was “inactive”.

For `Cc1cc(N)c2ccccc2[n+]1CCCCCCCCCCCCCC[n+]1c(C)cc(N)c2ccccc21`, the Potency [1] was 7.08 µM (active).

In the case of `O=C(Nc1cc(C(=O)Nc2ccc(S(=O)(=O)O)cc2S(=O)(=O)O)cc(C(=O)Nc2ccc(S(=O)(=O)O)cc2S(=O)(=O)O)c1)Nc1cc(C(=O)Nc2ccc(S(=O)(=O)O)cc2S(=O)(=O)O)cc(C(=O)Nc2ccc(S(=O)(=O)O)cc2S(=O)(=O)O)c1`, the Potency [1] was “inactive”.

In the case of `O=S(=O)(O)C1CCNCC1`, the Potency [1] was “inactive”.

In the case of `CCSC(N)=Nc1ccc(C(F)(F)F)cc1`, the Potency [1] was “inactive”.

With `NCCCCCCNS(=O)(=O)c1cccc2c(Cl)cccc12` the Potency [1] was “inactive”.

In the case of `CC(C)C[C@H](N)CSSC[C@@H](N)CC(C)C`, the Potency [1] was “inactive”.

With `COc1ccc2c(c1)c(CC(=O)O)c(C)n2Cc1ccc(F)cc1` the Potency [1] was “inactive”.

In the case of `COc1ccccc1NC(=O)Nc1nc(-c2cccnc2)nc2ccccc12`, the Potency [1] was “inactive”.

With `COc1[nH]c2ccc(F)cc2c1C(=O)OCC1CCN(CCNS(C)(=O)=O)CC1` the Potency [1] was “inactive”.

With `C[N+](C)(C)CCC(=O)c1cccc2ccccc12` the Potency [1] was 10 µM (active).

For `COC(=O)c1c(-c2cc(OC)c(OC)c(OC)c2)c2ccc(OCc3ccccn3)cc2c(=O)n1-c1ccc(N)cc1`, the Potency [1] was “inactive”.

With `CC(=O)NCCc1ccc(O)c(O)c1` the Potency [1] was “inactive”.

In the case of `Cc1cccc(C)c1NC(=O)C[N+](C)(C)C`, the Potency [1] was “inactive”.

In the case of `O=c1[nH]c(=O)n([C@H]2C[C@H](O)[C@@H](CO)O2)cc1/C=C/Br`, the Potency [1] was “inactive”.

With `N#Cc1c(-c2ccccc2)no[n+]1[O-]` the Potency [1] was 10 µM (active).

With `Cc1cc(C)c(NC(=O)C[C@H](CC(=O)O)c2cccc3ccccc23)c(C(=O)N2CCC3(CCCC3)CC2)c1` the Potency [1] was “inactive”.

With `CCn1c(=O)c2[nH]c(-c3ccccc3)nc2n(CC)c1=O` the Potency [1] was “inactive”.

For `CC1(C)S[C@@H]2[C@H](N)C(=O)N2C1C(=O)O` (stereo partly specified), the outcome [2] was “inactive”, the Potency [3] was “inactive” and the activity, negative = inhibition ([4]; at 12.8 µM (top of the series), parasite line A) was 15.1%. For the same molecule, the activity, negative = inhibition ([4]; at 12.8 µM (top of the series), parasite line B) was 13.6%, the Potency [5] was “inactive” and the Potency [6] was “inactive”. For the same molecule, the Potency [7] was “inactive”, the Potency [8] was “inactive” and the Potency [9] was “inactive”. The Potency [10] was “inactive”, the Potency [11] was “inactive” and the Potency [12] was “inactive”. The Potency [13] was “inactive”, the Potency [14] was “inactive” and the Potency [15] was “inactive”. For the same molecule, the Potency [16] was “inactive”, the Potency [17] was “inactive” and the Potency [18] was “inactive”. For the same molecule, the Potency [19] was “inactive” and the Potency [20] was “inactive”.

For `C=C1Nc2ccccc2C(=O)N1c1ccccc1C`, the outcome [2] was “inactive”, the Potency [3] was “inactive” and the activity, negative = inhibition [4, 21] was -20.1%. For the same molecule, the activity, negative = inhibition [4, 22] was -23.4%, the Potency [5] was “inactive” and the Potency [6] was “inactive”. The Potency [7] was “inactive”, the Potency [8] was “inactive” and the Potency [9] was “inactive”. For the same molecule, the Potency [10] was “inactive”, the Potency [11] was “inactive” and the Potency [12] was “inactive”. For the same molecule, the Potency [13] was “inactive”, the Potency [14] was “inactive” and the Potency [15] was “inactive”. The Potency [16] was “inactive”, the Potency [17] was “inactive” and the Potency [18] was “inactive”. The Potency [19] was “inactive” and the Potency [20] was “inactive”.

With `CCCCCC(O)C1C(=O)OC(C)C(O)\C=C/C=C\C=C/C=C\C=C(\C)C(O)C(O)C(O)CC(O)CC(O)CC(O)CC(O)CC1O` (stereo unspecified) the outcome [2] was “inactive”, the Potency [3] was “inactive” and the activity, negative = inhibition [4, 21] was 11.9%. For the same molecule, the activity, negative = inhibition [4, 22] was -8.14%, the Potency [5] was “inactive” and the Potency [6] was “inactive”. For the same molecule, the Potency [7] was “inactive”, the Potency [8] was “inactive” and the Potency [9] was “inactive”. For the same molecule, the Potency [10] was “inactive”, the Potency [11] was “inactive” and the Potency [12] was “inactive”. The Potency [13] was “inactive”, the Potency [14] was “inactive” and the Potency [15] was “inactive”. For the same molecule, the Potency [16] was “inactive”, the Potency [17] was “inactive” and the Potency [18] was “inactive”. For the same molecule, the Potency [19] was “inactive” and the Potency [20] was “inactive”.
